# Experimental data as given in PubChem BioAssay.
# Calls of active or inactive are those of the source.
# Experiments:
# [1] = system: Human papillomavirus type 1a protein E7 (residues 44-93); test: small molecules binding HPV E7 44-93 – biochemical, small-molecule microarray, residues 44-93, 635 nm fluorescence, primary screen (AID 1108); details: fluorescence 635 nm, higher = more signal;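 also: E7 fragment applied at 1 µg/mL in TBST for 1 h at 4 C; score combines spot fluorescence with its signal to noise ratio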
# [2] = hepatitis C replication reporter changes, two-sided – Huh7 cells, luciferase reporter, HCV replication inhibitor project, primary screen (AID 1109); details: Huh7 HCV replicon luciferase reporter, 48 h; higher = more signal;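 also: huh7 hepatoma cells harbouring a luciferase neomycin HCV replicon reporter; luciferase luminescence as measure of HCV replicon replication; test concentration not given here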
# [3] = target: Left-right determination factor 2 (Homo sapiens) (UniProt O00292); test: small molecules binding LEFTY2 protein – biochemical, small-molecule microarray, 635 nm fluorescence scan, primary screen (AID 1110); details: higher = more signal
# Sequence of Left-right determination factor 2 (Homo sapiens) (O00292 whole entry, looked up): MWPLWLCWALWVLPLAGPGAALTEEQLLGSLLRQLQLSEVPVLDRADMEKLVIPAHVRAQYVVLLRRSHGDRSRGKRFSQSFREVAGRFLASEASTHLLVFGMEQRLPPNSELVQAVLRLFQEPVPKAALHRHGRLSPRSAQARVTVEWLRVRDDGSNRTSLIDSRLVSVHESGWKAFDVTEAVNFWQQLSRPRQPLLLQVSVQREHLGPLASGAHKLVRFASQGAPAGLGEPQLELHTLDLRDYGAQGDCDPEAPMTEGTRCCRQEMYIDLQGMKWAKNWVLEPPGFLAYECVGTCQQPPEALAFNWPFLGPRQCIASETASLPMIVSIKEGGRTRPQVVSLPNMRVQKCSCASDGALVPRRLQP
# [4] = target: Calmodulin-1 (Homo sapiens) (UniProt P0DP23); test: small molecules binding calmodulin-1 with EGTA – biochemical, small-molecule microarray, Cy5-labelled CALM1, profiling panel (AID 1111); details: Cy5-CALM1 binding fluorescence, higher = more signal;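 also: labelled calmodulin applied in Tris saline Tween buffer holding calcium plus EGTA and DTT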
# [5] = target: Calmodulin-1 (Homo sapiens) (UniProt P0DP23); test: small molecules binding Ca-loaded calmodulin-1 – biochemical, small-molecule microarray, Cy5-labelled CALM1, plus calcium, artefact control for SMM control-protein annotation, profiling panel (AID 1112); details: Cy5-CALM1 binding fluorescence, higher = more signal;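 also: score merges spot fluorescence with signal to noise from triplicate slides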
# [6] = probe aWnt5a binding to arrayed compounds – biochemical, biotinylated probe, 635/667 nm fluorescence, primary screen (AID 1113); details: small-molecule microarray, higher = more signal;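 also: score merges 667 nm fluorescence intensity with signal-to-noise per printed feature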
# [7] = probe aShh binding to arrayed compounds – biochemical, biotinylated probe, 635/667 nm fluorescence, primary screen (AID 1114); details: small-molecule microarray, higher = more signal;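 also: probe is biotin-labelled aShh protein from a stem cell growth factor screen; measures binding of labelled protein to compounds printed on the slide; score merges feature fluorescence at 667 nm with signal-to-noise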
# [8] = probe aNog binding to arrayed compounds – biochemical, biotinylated probe, 635/667 nm fluorescence, primary screen (AID 1115); details: small-molecule microarray, higher = more signal;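 also: probe is biotinylated aNog protein used at 0.15 µg/mL for 1 h at 4 C; z-score combines 667 nm fluorescence of each spot with its signal to noise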
# [9] = target: Torsin-1A-interacting protein 1 (Homo sapiens) (UniProt Q5JTV8); test: compound microarray binding of lysate hLAP1 – cell lysate, small-molecule microarray, COS7 lysate, 635/667 nm fluorescence, primary screen (AID 1116); details: 635 nm fluorescence, higher = more signal
# Sequence of Torsin-1A-interacting protein 1 (Homo sapiens) (Q5JTV8 whole entry, looked up): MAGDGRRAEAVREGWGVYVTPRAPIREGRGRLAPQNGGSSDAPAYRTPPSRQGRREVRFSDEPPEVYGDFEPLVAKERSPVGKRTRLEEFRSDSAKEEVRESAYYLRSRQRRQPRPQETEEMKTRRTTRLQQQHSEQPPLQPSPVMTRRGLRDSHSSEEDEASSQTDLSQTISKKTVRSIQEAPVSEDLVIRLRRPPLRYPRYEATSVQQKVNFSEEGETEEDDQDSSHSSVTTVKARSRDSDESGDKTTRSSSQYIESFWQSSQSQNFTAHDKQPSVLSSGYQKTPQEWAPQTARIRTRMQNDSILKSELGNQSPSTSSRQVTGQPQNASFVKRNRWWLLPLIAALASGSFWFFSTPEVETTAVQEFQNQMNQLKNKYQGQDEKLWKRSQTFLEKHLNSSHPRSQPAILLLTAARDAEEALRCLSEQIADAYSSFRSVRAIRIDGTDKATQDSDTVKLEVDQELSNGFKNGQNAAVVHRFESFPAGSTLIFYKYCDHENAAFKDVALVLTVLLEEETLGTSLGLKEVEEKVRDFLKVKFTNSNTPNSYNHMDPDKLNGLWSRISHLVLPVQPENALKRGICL
# [10] = target: Alpha-bungarotoxin (Bungarus multicinctus) (UniProt P60615); test: compounds binding labelled alpha-BTX control protein – biochemical, small-molecule microarray, Alexa647 label, 635/667 nm fluorescence, artefact control for SMM control protein annotation, profiling panel (AID 1117); details: alpha-BTX-A647 binding fluorescence, higher = more signal
# Sequence of Alpha-bungarotoxin (Bungarus multicinctus) (P60615 whole entry, looked up): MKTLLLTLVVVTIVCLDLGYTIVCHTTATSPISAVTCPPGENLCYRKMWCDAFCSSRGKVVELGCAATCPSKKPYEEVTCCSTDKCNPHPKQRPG
# Albumin (Bos taurus) = Albumin (Bos taurus) (UniProt P02769); test: compounds binding labelled BSA control protein – biochemical, small-molecule microarray, Alexa647 label, 635/667 nm fluorescence, artefact control for SMM control protein annotation, profiling panel (AID 1118); details: BSA-A647 binding, fluorescence 635 nm, higher = more signal;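 also: score merges 667 nm emission intensity and signal-to-noise per printed compound spot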
# Sequence of Albumin (Bos taurus) (P02769 whole entry, looked up): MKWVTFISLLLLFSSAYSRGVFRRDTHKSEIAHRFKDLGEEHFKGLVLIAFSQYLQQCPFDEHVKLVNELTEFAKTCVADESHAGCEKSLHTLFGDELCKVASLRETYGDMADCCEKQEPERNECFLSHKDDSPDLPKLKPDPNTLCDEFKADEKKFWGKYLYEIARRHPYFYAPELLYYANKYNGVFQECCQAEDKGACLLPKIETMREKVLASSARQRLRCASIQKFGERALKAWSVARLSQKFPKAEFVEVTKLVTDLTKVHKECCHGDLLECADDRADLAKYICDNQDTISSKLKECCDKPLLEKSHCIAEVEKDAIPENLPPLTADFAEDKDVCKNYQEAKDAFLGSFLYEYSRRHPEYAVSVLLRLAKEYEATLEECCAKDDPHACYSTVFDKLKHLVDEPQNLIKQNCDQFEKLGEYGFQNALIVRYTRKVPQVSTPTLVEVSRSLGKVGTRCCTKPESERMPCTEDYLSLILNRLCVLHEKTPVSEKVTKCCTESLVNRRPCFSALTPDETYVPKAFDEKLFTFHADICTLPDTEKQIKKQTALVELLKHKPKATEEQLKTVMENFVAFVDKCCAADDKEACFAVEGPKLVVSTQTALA
# [11] = probe aXIP binding to arrayed compounds – biochemical, NeuroSMM set, 635/667 nm fluorescence, primary screen (AID 1119); details: small-molecule microarray, higher = more signal, called active from +8 up or from −8 down;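 also: probe is the protein aXip251-270 applied at 1 µg/mL to compound-printed slides; binding of probe to printed compounds measured as 667 nm fluorescence plus signal to noise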
# [12] = probe aNOTCH3 binding on compound microarray – biochemical, small-molecule microarray, 635/667 nm fluorescence, primary screen (AID 1120); details: higher = more signal;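 also: probe is a biotin-tagged antibody raised against NOTCH3 rather than NOTCH3 protein; score merges spot fluorescence near 667 nm with spot signal to noise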
# [13] = probe aNOTCH2 binding on compound microarray – biochemical, small-molecule microarray, 635/667 nm fluorescence, primary screen (AID 1121); details: higher = more signal;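 also: score merges feature fluorescence read at 667 nm with its signal to noise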
# [14] = target: Carbonic anhydrase 2 (Homo sapiens) (UniProt P00918); test: compounds binding carbonic anhydrase 2 – biochemical, small-molecule microarray, Alexa647-labelled CAII, profiling panel (AID 1122); details: CAII-A647 binding fluorescence, higher = more signal
# [15] = COS7 lysate on small-molecule microarray, probe aHis, 635 nm (AID 1123); details: COS7 cell lysate, fluorescence, higher = more signal;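 also: z-score combines 667nm fluorescence intensity with signal-to-noise per printed compound spot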
# [16] = probe aLAP1 signal on lysate-treated microarray – cell lysate, small-molecule microarray, COS7 lysate, primary screen (AID 1124); details: probe aLAP1, fluorescence, higher = more signal;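 also: lysate comes from COS7 cells expressing LAP1 and is applied at 0.3 µg/mL; score merges spot fluorescence near 667 nm with signal-to-noise over triplicate slides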
# Sam68 (KHDRBS1) = test: compounds binding KHDRBS1 protein – biochemical, small-molecule microarray, 635 nm fluorescence, primary screen (AID 1125); details: higher = more signal;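 also: score merges 667 nm channel intensity with signal to noise over triplicate slides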
# [17] = system: Chordin-like protein 2 (CHRDL2); test: compounds binding chordin-like 2 – biochemical, small-molecule microarray, 635 nm fluorescence, primary screen (AID 1126); details: fluorescence 635 nm, higher = more signal;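 also: printed compound slides probed with Chrdl2 protein at 4 µg/mL for 1 h at 4 C; score merges 667 nm emission intensity with signal to noise over three replicate slides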
# [18] = target: Concanavalin-A (Canavalia ensiformis) (UniProt P02866); test: compounds binding concanavalin A lectin – biochemical, small-molecule microarray, Alexa647 label, 635 nm, artefact control for SMM control protein annotation, primary screen (AID 1127); details: ConA-A647 binding fluorescence, higher = more signal;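 also: z combines 667 nm emission intensity with signal-to-noise across three replicate slides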
# Sequence of Concanavalin-A (Canavalia ensiformis) (P02866 whole entry, looked up): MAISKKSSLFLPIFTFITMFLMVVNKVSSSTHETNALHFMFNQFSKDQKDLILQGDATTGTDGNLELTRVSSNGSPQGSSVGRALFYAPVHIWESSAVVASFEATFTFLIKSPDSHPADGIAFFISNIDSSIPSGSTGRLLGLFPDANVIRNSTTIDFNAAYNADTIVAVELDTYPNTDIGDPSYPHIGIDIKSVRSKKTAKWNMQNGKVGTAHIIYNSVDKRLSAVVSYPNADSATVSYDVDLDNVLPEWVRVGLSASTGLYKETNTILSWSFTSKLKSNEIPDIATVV
Compound,composite z-score [1],z-score [2],composite z-score [3],composite z-score [4],composite z-score [5],composite z-score [6],composite z-score [7],composite z-score [8],composite z-score [9],composite z-score [10],composite z-score (Albumin (Bos taurus)),composite Z-score [11],composite z-score [12],composite z-score [13],composite z-score [14],composite z-score [15],composite z-score [16],composite z-score (Sam68 (KHDRBS1)),composite z-score [17],composite z-score [18]
COC(=O)CC=C[C@H](C)[C@@H](OCc1ccccc1Br)C(C)C,-0.261,0.0087,0.551,-0.354,-0.679,-0.0417,-0.138,-0.333,-0.173,1.54,-0.0311,-0.0469 (inactive),-0.0343,-0.113,-0.279,0.164,0.0326,-0.385,0.382,0.112
COCCOC(=O)N1C(=O)[C@@]2(c3cc(C#CCNC(N)=O)ccc31)[C@H](c1ccc(O)cc1)N1[C@H](c3ccccc3)[C@H](c3ccccc3)OC(=O)[C@H]1[C@@H]2C(=O)N1CCCCCCC1,1.13,-0.768,0.817,-0.0989,-0.218,-0.0718,0.108,-0.559,0.774,0.413,-0.466,-0.624 (inactive),0.207,-0.108,0.244,0.734,0.382,1.3,1.15,0.615
O=C1C[C@@H](O)[C@@H](O)[C@@H]2[C@@H]3C(=O)N(c4ccc(F)cc4F)C(=O)[C@@H]3CC[C@@H]12,0.461,0.586,0.585,-0.0799,-0.389,0.441,-0.221,-0.22,0.408,-0.157,0.129,-0.521 (inactive),-0.0631,-0.118,0.234,-0.344,0.495,0.236,0.65,-0.397
CC[C@@H](c1ccccc1)n1c(=O)n2n(c1=O)[C@H]1[C@H](O)[C@@H]3O[C@@H]3C(=NOCC=C(C)CCC=C(C)C)[C@H]1CC2,1.21,-3.62,0.827,-0.0812,-0.834,-0.001,-0.0866,-0.136,0.215,0.0806,-0.258,-0.183 (inactive),0.192,-0.084,0.406,0.689,-0.194,1.29,0.552,0.548
CC(C)(C)OC(=O)CC[C@]1(C(=O)NCc2ccccc2)N=C(c2ccc(OCCCO)cc2)O[C@H]1c1ccccc1,1.02,-2.44,-0.598,1.91,0.683,0.257,0.147,-0.198,1.6,1.53,0.912,-0.0089 (inactive),0.61,0.0216,0.735,3.07,0.378,1.3,-0.672,1.11
COc1cccc([C@H]2Oc3ccc(OC)cc3C(=NO[C@H](C)c3cn([C@@H]4COC[C@H]4O)nn3)[C@@H]2O)c1,-0.632,-0.0869,-0.647,0.0409,-0.421,-0.184,-0.147,-0.36,-0.1,1.7,-0.224,-0.0239 (inactive),-0.279,-0.179,0.377,-0.162,-0.358,-0.523,-0.353,0.472
COCCOC(=O)N1C(=O)[C@@]2(c3cc(C#CC4(O)CCCCCC4)ccc31)[C@H](c1ccc(OCCO)cc1)N1[C@H](c3ccccc3)[C@H](c3ccccc3)OC(=O)[C@H]1[C@@H]2C(=O)NC[C@H](O)c1ccccc1,1.44,-2.32,0.358,1.28,0.311,0.0079,-0.0289,0.385,1.26,2.17,0.203,-0.317 (inactive),0.0039,-0.115,0.367,1.71,0.288,1.29,-0.0516,1.12
CCCNC(=O)OC[C@H]1O[C@H](CCON=CC[C@@H]2C=C[C@H](OC(C)=O)[C@@H](COC(C)=O)O2)C=C[C@@H]1Oc1ccc(OC)cc1,0.791,0.0229,0.667,-0.625,-0.867,-0.0718,-0.442,-0.267,0.444,0.945,0.619,-0.263 (inactive),0.0131,-0.14,-0.0893,0.0884,0.394,0.911,0.593,0.0162
C#CCCCON=C1C[C@@H](O)[C@@H](O)[C@@H]2[C@@H]3C(=O)N(c4cccc(Oc5ccccc5)c4)C(=O)[C@@H]3CC[C@@H]12,1.3,-0.497,0.159,0.298,-0.285,-0.0808,-0.0709,-0.183,0.0847,0.724,0.487,0.154 (inactive),-0.0311,-0.244,0.256,1.77,-0.164,1.32,-0.0255,0.884
C#CCCCON=C1C[C@@H](O)[C@@H](O)[C@@H]2[C@@H]3C(=O)N([C@@H](C)c4ccccc4)C(=O)[C@@H]3CC[C@H]12,0.207,-0.638,0.45,0.0505,-0.602,0.0354,0.0796,-0.285,0.418,0.375,0.161,-0.26 (inactive),0.0494,-0.0554,-0.0339,-0.0684,0.0595,0.513,0.523,0.282
